Measured values: PubChem BioAssay (NCATS)
Values joined by “and” are separate entries in the source; they are usually repeats but may differ in a detail not shown here. Identical values can stand only once. Results filed as inconclusive are left out. Active and inactive are the calls of the source. Unless noted, calls follow the shape of the dose curve; as a rule, active = well fitted curve in the direction sought with a large enough effect; inconclusive = small, poorly fitted or top-dose-only effect, or another doubt; inactive = no such curve, though single readings can be large; an effect the other way counts as inactive or inconclusive.

Columns and labels:
[1] = qHTS for Activators of Parkin Expression: LOPAC Validation Assay (NLuc Reporter) (AID 720572; also: potency is read from the fitted curve at half-maximal effect)
Summary of the method: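 NLuc signal, read 10 min after reagent and following a prior FLuc read, is normalized to DMSO (0) and positive controls (100%). Cells: neuronal Parkin-promoter coincidence reporter line; compounds tested 7-point, 24 h, 37 C, 5% CO2.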

[2] = qHTS for Activators of Parkin Expression: LOPAC Validation Assay (FLuc Reporter) (AID 720573; also: potency is read from the fitted curve at half-maximal effect)
Summary of the method: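 Readout is FLuc luminescence from neuronal reporter cells (Parkin promoter, FLuc plus NLuc) after 24 h compound exposure in dose response. Values normalized to neutral DMSO and positive-control compounds.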

[3] = qHTS assay for small molecule agonists of the antioxidant response element (ARE) signaling pathway measured by Nrf2-dependant transcriptional activity (AID 720636; active = well fitted curve in the direction sought with a large enough effect in the repeat runs; an effect the other way counts as inactive or inconclusive;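 also: HepG2 cells with an ARE-driven luciferase reporter; % of control where 0% means no effect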)
Summary of the method: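 In HepG2 cells engineered with an Nrf2-responsive luciferase gene, ARE induction was quantified as luminescence after 16 hr compound treatment at 37 C.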

[4] = qHTS assay for small molecule agonists of the antioxidant response element (ARE) signaling pathway measured by Nrf2-dependant transcriptional activity - cell viability counter screen (AID 720653; active = well fitted curve in the direction sought with a large enough effect in the repeat runs; an effect the other way counts as inactive or inconclusive; also: potency is read from the fitted curve at half-maximal effect; as to max response: % is scaled to controls: 0 for no effect and ±100 for the full control effect); details: ARE-bla HepG2 viability, CellTiter-Glo ATP luminescence, 16 h; max response: stronger effect = lower value
Summary of the method: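 ARE-bla HepG2 cells treated with compounds for 16 h at 37C; this counter screen measures viability as intracellular ATP by CellTiter-Glo luminescence after 30 min at room temperature.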

[5] = target: T1, Hexokinase-4 (Homo sapiens) + Glucokinase regulatory protein (Homo sapiens) (UniProt P35557+Q14397); assay: qHTS assay for inhibitors of recombinant human GCK-GKRP interaction: Diaphorase-coupled assay (AID 743205)
T1 sequence (P35557 whole entry, looked up): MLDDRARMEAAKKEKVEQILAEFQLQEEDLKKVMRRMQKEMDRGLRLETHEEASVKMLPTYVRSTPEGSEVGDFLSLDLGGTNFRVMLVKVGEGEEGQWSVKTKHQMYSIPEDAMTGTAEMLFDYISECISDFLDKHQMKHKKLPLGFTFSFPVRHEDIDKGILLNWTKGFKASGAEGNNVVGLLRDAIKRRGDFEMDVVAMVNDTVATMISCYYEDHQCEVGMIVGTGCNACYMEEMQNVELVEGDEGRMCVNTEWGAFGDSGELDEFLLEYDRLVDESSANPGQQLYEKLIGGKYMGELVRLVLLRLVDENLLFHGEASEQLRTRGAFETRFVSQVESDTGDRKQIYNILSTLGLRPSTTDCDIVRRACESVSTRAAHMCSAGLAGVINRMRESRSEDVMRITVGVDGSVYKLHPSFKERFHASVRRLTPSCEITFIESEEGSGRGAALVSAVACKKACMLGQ
T1 sequence (Q14397 whole entry, looked up): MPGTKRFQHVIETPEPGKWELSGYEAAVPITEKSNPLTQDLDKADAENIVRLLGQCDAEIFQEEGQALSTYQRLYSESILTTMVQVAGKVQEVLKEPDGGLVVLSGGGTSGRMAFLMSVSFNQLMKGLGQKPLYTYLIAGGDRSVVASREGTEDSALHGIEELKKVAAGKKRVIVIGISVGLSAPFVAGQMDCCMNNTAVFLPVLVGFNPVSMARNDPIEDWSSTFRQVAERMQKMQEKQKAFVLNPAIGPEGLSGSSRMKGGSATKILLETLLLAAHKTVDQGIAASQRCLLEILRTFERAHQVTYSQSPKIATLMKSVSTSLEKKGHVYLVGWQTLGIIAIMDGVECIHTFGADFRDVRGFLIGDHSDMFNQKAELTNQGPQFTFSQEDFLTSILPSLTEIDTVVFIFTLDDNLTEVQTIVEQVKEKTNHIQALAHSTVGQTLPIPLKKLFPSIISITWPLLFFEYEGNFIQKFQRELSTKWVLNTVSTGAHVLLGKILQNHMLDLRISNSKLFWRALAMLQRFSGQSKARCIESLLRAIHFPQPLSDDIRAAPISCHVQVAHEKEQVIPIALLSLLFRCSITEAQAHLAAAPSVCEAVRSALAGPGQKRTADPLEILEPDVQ
Summary of the method: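 Signal derives from resorufin generated by diaphorase, linked to GCK turnover of glucose (5 mM) and ATP (0.4 mM). Enzyme complex was added after a 20-minute compound preincubation and monitored for 30 minutes.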

[6] = target: T1, Hexokinase-4 (Homo sapiens) + Glucokinase regulatory protein (Homo sapiens); assay: qHTS assay for inhibitors of recombinant human GCK-GKRP interaction: ADP-Glo assay (AID 743206);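 also: plate controls were DMSO plus enzyme for no effect and no enzyme for full effect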
Summary of the method: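 Pin-transferred compounds meet a 15 nM GST-GCK/15 nM FLAG-GKRP/2 uM S6P mix (dispense concentrations). ATP is then added to 0.4 mM final with 5 mM glucose, and the reaction runs 60 min at room temperature. ADP is quantified luminescently.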

[7] = target: T1, Hexokinase-4 (Homo sapiens) + Glucokinase regulatory protein (Homo sapiens); assay: qHTS assay for inhibitors of recombinant human GCK-GKRP interaction: HTRF assay (AID 743207);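 also: 0% = DMSO with GCK present and -100% = DMSO wells lacking GCK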
Summary of the method: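 Titration screening format: recombinant GST-GCK and FLAG-GKRP at 5 nM, S6P at 2 uM, labelled anti-tag antibodies, 60 min at RT, dual-wavelength HTRF readout.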

[8] = qHTS Assay for Identifying Gametocytocidal Compounds (AID 743244); also: potency is read from the fitted curve at half-maximal effect;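 as to max response: % is scaled to controls: 0 for no effect and ±100 for the full control effect; actives lower the fluorescent signal which means gametocytes are killed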; details: P. falciparum 3D7 stage III-V gametocytes, alamarBlue, 72 h; max response: stronger effect = lower value
Summary of the method: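 A resazurin-based viability read-out was applied to mature P. falciparum gametocytes: 72 h compound treatment, then 24 h dye incubation, with falling fluorescence signalling gametocytocidal effect.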

[9] = qHTS assay for cell viability of HEK293 cells (AID 743288); details: ATP luminescence (CellTiter-Glo), 18 h; max response: stronger effect = lower value; also: nearly all actives have a fitted effect of over 50% in size; also: potency is read from the fitted curve at half-maximal effect; as to max response: % is scaled to controls: 0 for no effect and ±100 for the full control effect
Summary of the method: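 HEK293, 18 h, 37 C, ATP luminescence. Cells at 2,000/well were allowed at least 5 h to settle before dosing; CellTiter-Glo developed 30 min at RT.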

[10] = qHTS assay for cell viability of the p53RE-bla HCT-116 cell line (AID 743292); also: % is scaled to controls: 0 for no effect and ±100 for the full control effect; nearly all actives have a fitted effect of over 55% in size
Summary of the method: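 Intracellular ATP of p53RE-bla HCT-116 cells measured by luciferase luminescence following 16 h compound incubation at 37 C; DMSO-only wells served as vehicle controls.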

CC1=C(/C=C/C(C)=C/C=C/C(C)=C/C(=O)Nc2ccc(O)cc2)C(C)(C)CCC1
active: Potency [4] 44.7 µM | Potency [9] 50.1 µM
inactive: Potency [1] | Potency [2] | Potency [3] | outcome [5] | outcome [6] | outcome [7] | max response [8] -5.25% and -28.8%

CC1(C)CCC2=C(O1)c1ccccc1C(=O)C2=O
active: Potency [8] 2.82 µM
inactive: Potency [1] | Potency [2] | outcome [5] | outcome [6]

O=c1cc(-c2ccc(O)cc2)oc2cc(O)cc(O)c12
inactive: max response [4] -5.98% and -9.88% | outcome [5] | outcome [6] | outcome [7] | max response [8] 0.431% | max response [9] -29.2% and -22.7% | Potency [10]
active: Potency [1] 16.4 µM | Potency [2] 3.26 µM

COc1ccc(Cc2nccc3cc(OC)c(OC)cc23)cc1OC
inactive: Potency [1] | Potency [2] | outcome [6] | outcome [7]

CCN(CC)CCNC(=O)c1ccc(N)cc1
inactive: Potency [1] | Potency [2] | outcome [5] | outcome [6] | outcome [7] | max response [8] 34.9%

C[N+](C)(C)CCCCCC[N+](C)(C)C
inactive: Potency [1] | Potency [2] | outcome [5] | outcome [6] | outcome [7] | max response [8] 5.46% and 9.66% and 12.2%

O=C(O)Cc1cccc2ccccc12
inactive: Potency [3] | max response [4] -3.63% and 1.79% | max response [8] 19.3% and -5.56% | max response [9] 1.25% and 0.847% | Potency [10]

CC(=O)N[C@@H](CS)C(=O)O
inactive: Potency [1] | Potency [2] | Potency [3] | max response [4] 3.38% | outcome [5] | outcome [6] | outcome [7] | max response [8] 4.68% and -17% | max response [9] -3.84% | Potency [10]

O=C1NCC2(CCN(CCc3ccccc3)CC2)O1
inactive: Potency [1] | Potency [2] | outcome [5] | outcome [6] | outcome [7] | max response [8] 1.69% and 18.3%

CCCCC1C(=O)N(c2ccccc2)N(c2ccccc2)C1=O
inactive: Potency [2] | Potency [3] | max response [4] 4.44% and 1.83% | outcome [5] | outcome [6] | outcome [7] | max response [8] -1.91% and -0.936% and 31.1% | max response [9] -8.44% and -3.31% | Potency [10]

NC(N)=Nc1nc(CSCC/C(N)=N/S(N)(=O)=O)cs1
inactive: Potency [1] | Potency [2] | outcome [5] | outcome [6] | outcome [7] | max response [8] 5.05% and 9.64%

CCCCCN(C)CCC(O)(P(=O)(O)O)P(=O)(O)O
inactive: Potency [1] | Potency [2] | outcome [5] | outcome [6] | outcome [7]

O=C(O)CCc1nc(-c2ccccc2)c(-c2ccccc2)o1
inactive: Potency [2] | max response [8] 14.6% and 5.09%
